CHO-K1 Ca antag: counter-screen for M1 antagonists: effect in parental CHO-K1 cells | ATP-induced calcium, Fluo-8 fluorescence | inhibition, % at 3 µM | actives 0.6% (n = 360,000);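 active means inhibition above a per-plate cutoff, the plate's mean sample inhibition plus 3 SD, cut at about 24% in these data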;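 further: 0% = DMSO plus EC80 ATP and 100% = DMSO alone without ATP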
M1 ag: human M1 muscarinic receptor agonists, primary screen, Fluo-8 calcium fluorescence, CHO-K1 cells, HTS. Muscarinic acetylcholine receptor M1 (Homo sapiens), P11229. CHO-K1 hM1, agonist mode; 0% DMSO, 100% acetylcholine EC100. activation, % at 3 µM. actives 0.33% (n = 360,000);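 active means activation above the run's mean compound activation plus 3 SD, cut at about 16% in these data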;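 further: peak over basal fluorescence ratio within a 140 s kinetic read after compound addition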
Target sequence (P11229 whole entry, looked up): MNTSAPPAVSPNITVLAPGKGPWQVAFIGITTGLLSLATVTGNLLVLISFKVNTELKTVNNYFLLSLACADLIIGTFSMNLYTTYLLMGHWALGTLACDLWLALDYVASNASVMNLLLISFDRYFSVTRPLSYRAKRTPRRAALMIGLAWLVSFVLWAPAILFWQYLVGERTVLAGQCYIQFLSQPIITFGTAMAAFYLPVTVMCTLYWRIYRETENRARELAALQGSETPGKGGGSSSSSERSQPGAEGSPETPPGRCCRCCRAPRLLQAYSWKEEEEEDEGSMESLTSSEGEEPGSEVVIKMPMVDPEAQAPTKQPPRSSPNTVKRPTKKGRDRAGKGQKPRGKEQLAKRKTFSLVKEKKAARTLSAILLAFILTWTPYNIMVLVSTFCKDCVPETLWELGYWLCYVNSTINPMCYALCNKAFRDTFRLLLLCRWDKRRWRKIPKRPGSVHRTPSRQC
CHO-K1 Ca PAM: nonselective calcium activators in parental CHO-K1 cells, primary screen, counter-screen for M1 PAM project, cell-based, Fluo-8 calcium fluorescence, full deck, 1536-well; ATP EC20; 0% at ATP EC20, 100% at ATP max; actives 0.02% (n = 360,000); activation, % at 3 µM;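 active means activation above the run cutoff, the mean activation of all test compounds plus 3 SD, cut at about 40% in these data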;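 further: peak over basal fluorescence ratio in a 140 s read after ATP addition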
M1 PAM: human M1 muscarinic receptor positive allosteric modulators, primary screen, CHO-K1 cells, Fluo-8 calcium fluorescence, 1536-well. CHO-K1 hM1, ACh EC20; 0% = ACh EC20, 100% = maximal ACh. activation, % at 3 µM. actives 0.088% (n = 360,000). AID 588819, 2011; in the data active means activation above about 19%, passing the limit was not always enough
M1 ag parental: counter-screen for M1 agonists: effect in parental CHO-K1 cells; Fluo-8 calcium fluorescence; scaled to maximal ATP response, vehicle zero; activation, % at 3 µM; actives 0.48% (n = 360,000); in the data active means activation above about 15%;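 further: untransfected CHO-K1 host cells lacking M1 receptor as counterscreen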
CHRM1 antagonist: human M1 muscarinic receptor antagonists, primary screen, CHO-K1 cells, Fluo-8 calcium fluorescence, 1536-well; actives 1.3% (n = 360,000); CHO-K1 hM1, ACh EC80 antagonist; AID 588852, 2011; Muscarinic acetylcholine receptor M1 (Homo sapiens), P11229; inhibition, % at 3 µM;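 active means percent inhibition above its own plate's cutoff, namely the mean of that plate's compound wells plus 3 SD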;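 further: peak over basal fluorescence ratio during 140 s after agonist addition; 0% = ACh EC80 plus DMSO and 100% = DMSO alone without agonist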
* hit, by the source's call; . = no result given. A selection: hits, their analogues and other compounds. The true share with any hit is near 2.3%.

SMILES	CHO-K1 Ca antag	M1 ag	CHO-K1 Ca PAM	M1 PAM	M1 ag parental	CHRM1 antagonist
C(=N\N1CCN(C(c2ccccc2)c2ccccc2)CC1)/c1ccc2c(c1)OCO2	23.9*	-8.4	8.0	-14.7	-0.5	16.8
CCCCN1C[C@H](c2ccccc2)[C@@H](CC(=O)NC)C1=O	33.5*	1.0	-9.0	5.2	-0.2	-16.8
COc1cc2c(cc1OC)C(C)N(CC(=O)Nc1ccc(S(=O)(=O)N3CCCC3)cc1)CC2 (stereo not drawn)	-12.2	-2.6	1.6	-24.6	4.2	57.7*
O=C(C[C@@H]1C/C=C\C[C@H](NC(=O)OCC2c3ccccc3-c3ccccc32)C(=O)OC[C@H]2CCCN2C1=O)NCCO	-15.8	-13.6	12.2	0.7	-0.1	0.4
CC(OC(=O)Cn1[nH]c(=O)c2ccccc2c1=O)C(=O)c1ccccc1 (stereo not drawn)	24.0*	6.2	-30.4	19.5	0.5	-7.3
COc1ccc(-c2cc(C(=O)N(C)Cc3ccccc3F)c3ccccc3n2)cc1OC	8.1	-2.4	0.9	-16.3	5.2	40.1*
CN(C(=O)CN1C(=O)S/C(=C\c2ccccc2Cl)C1=O)C1CCS(=O)(=O)C1 (stereo not drawn)	28.4*	-11.0	20.4	4.3	1.2	-2.4
COc1ccc(C2c3[nH]c4ccccc4c3CCN2C(=O)c2cn3ccccc3n2)c(F)c1 (stereo not drawn)	27.4*	-3.4	-15.6	-7.5	0.3	7.5
CC(=O)Nc1cccc(-c2nc3ccccc3s2)c1	14.1	-5.3	3.1	-2.5	20.7*	6.4
COc1ccc(C(C(=O)NC2CCCCC2)N(Cc2cccnc2)C(=O)c2snc(C(N)=O)c2N)cc1 (stereo not drawn)	-9.0	-1.6	9.5	2.2	1.4	-2.0
COc1ccc(NC(=O)CCN2CCN(S(=O)(=O)c3cc(Cl)ccc3OC)CC2)cc1	-25.8	5.9	62.2*	-9.7	3.7	-7.1
COC(=O)c1[nH]c2ccc(C)cc2c1NC(=O)CCN1CCN(Cc2ccc3c(c2)OCO3)CC1	-16.9	-14.8	11.6	-33.3	0.8	61.0*
COc1ccc(C(C(=O)NCC2CCCO2)N(C(=O)CNC(=O)c2cccs2)c2ccccc2)cc1OC (stereo not drawn)	23.7*	-4.4	-16.4	-8.6	-0.1	15.1
CC(C)Cn1c(N)c(C(=O)COC(=O)c2c(O)c(Cl)cc(Cl)c2Cl)c(=O)n(C)c1=O	-7.2	3.8	-1.0	28.0*	-0.1	-20.9
CCOC(=O)N1CCC(NC(=O)c2cc(C(=O)Nc3ccc(F)cc3F)ccc2CO)CC1	28.5*	-1.7	-3.5	-9.2	3.9	9.5
COc1cccc(CCN2CCC(CNS(=O)(=O)c3cc(-c4cc(C)no4)ccc3C)CC2)c1	-0.9	0.4	-13.0	-19.7	6.0	26.0
O=C(CSC1=NS(=O)(=O)c2cc(F)ccc2N1)NCc1ccccc1Cl	1.9	-3.6	2.2	9.6	0.2	-12.6
Cc1cc(NC(=O)CS(=O)c2cn(Cc3cccc(Cl)c3)c3ccccc23)no1 (stereo not drawn)	4.3	22.6*	11.9	2.5	5.3	-6.1
CCCSC(=S)c1c(C)[nH]n(-c2ccccc2)c1=O	-3.5	8.3	-4.0	-17.4	16.0*	21.0
CN(C)C(CNC(C(=O)Nc1ccc([N+](=O)[O-])cc1Br)c1ccccc1)c1ccccc1 (stereo not drawn)	-4.4	-6.8	-5.7	-3.1	0.4	5.6
Cc1cc(C)c(S(=O)(=O)NCCSCc2ccco2)c(C)c1	-8.1	-1.4	15.6	3.0	0.1	9.6
O=C(CCCOC(=O)c1cccnc1Cl)c1ccc(Br)cc1	-22.3	-4.4	21.7	4.1	5.3	3.3
O=C(CCC(=O)N(CC(=O)NC1CCCC1)C1CCCCC1)Nc1ccccn1	26.8*	-6.3	-14.4	3.7	0.1	3.2
CC(C)(C)c1ccc(NC(=O)COC(=O)C2(C)CC2(Cl)Cl)cc1 (stereo not drawn)	2.1	-5.5	-14.9	-13.5	1.1	26.7
ClCC1NCC(c2ccccc2Cl)c2c1[nH]c1ccccc21 (stereo not drawn)	-16.9	-3.1	10.3	1.3	0.4	0.0
SMILES	CHO-K1 Ca antag	M1 ag	CHO-K1 Ca PAM	M1 PAM	M1 ag parental	CHRM1 antagonist
Cc1c(Cl)cccc1NC(=S)N(CCCN1CCOCC1)Cc1ccco1	-9.1	-6.1	-5.5	-25.4	0.9	48.3*
Cc1noc(-c2ccccc2)c1NC(=O)Nc1ccc(Cl)cc1	1.6	0.3	5.7	-24.3	15.1*	41.1*
COc1ccc(/C=C2\Oc3cc(OCC(=O)N4CCC[C@H]4CO)ccc3C2=O)c(OC)c1	8.2	-3.6	-13.9	5.0	0.8	-13.7
COc1ccc(OC)c(NC(=O)COc2coc(CN3CCc4ccccc43)cc2=O)c1	7.7	-3.3	-9.9	-3.0	0.8	7.6
Cc1cccc(C)c1OCc1cc(C(=O)N2CCC(c3ccncc3)CC2)no1	9.9	-0.8	6.0	-13.7	11.3	29.2*
O=C(COC(=O)c1cccnc1Cl)c1ccccc1	-21.3	-4.3	14.5	3.2	1.3	-1.5
NC1=NC2(CCCCC2)n2c(nc3ccccc32)N1	-9.5	-4.3	9.1	-7.1	-0.1	-12.5
CC(C)CCOc1ccc(C(=O)NCC(c2ccco2)N(C)C)cc1 (stereo not drawn)	-3.5	-12.0	7.4	-29.6	-0.8	28.3*
C[N+]1(CCCCSc2ccc(O)cc2)CCCCC1	-8.6	-10.6	-8.0	-20.4	-0.1	20.7
CCN(CC)C(=O)Cn1cc(S(=O)(=O)CC(=O)NC2CCCCC2)c2ccccc21	-18.8	-2.1	5.7	3.8	1.1	-15.2
CC(C)Cn1c(N)c(C(=O)COC(=O)COc2cccc(C(F)(F)F)c2)c(=O)n(C)c1=O	17.3	1.5	-11.7	-14.3	15.2*	31.6*
O=C(NCC1CCCO1)C(=O)NCC1CCCN1S(=O)(=O)c1ccccc1 (stereo not drawn)	-1.6	-3.2	7.7	-0.9	0.3	4.9
CCOC(=O)C1=C(COC(=O)Cc2ccc(Cl)cc2)NC(=O)NC1C (stereo not drawn)	-5.5	-0.8	-8.9	-14.4	7.4	15.9
CCCCn1c(N)c(N(CCOC)C(=O)c2ccc(COc3ccccc3)o2)c(=O)[nH]c1=O	-13.3	-3.6	18.9	11.9	2.1	-13.3
COc1ccc(-n2nc3c(c2NC(=O)COc2ccccc2OC)CS(=O)(=O)C3)cc1	-2.2	1.6	0.8	-5.0	1.9	-2.0
COc1ccc(C2=NOC(C(=O)NCc3cccs3)C2)cc1 (stereo not drawn)	-5.2	-2.2	16.6	7.0	0.6	55.7*

Screening results from PubChem BioAssay.
